Laboratory results from PubChem BioAssay (NCATS).
Results filed as inconclusive are left out. Values without a mark were called inactive. Calls of active or inactive are those of the source. Calls come from the whole dose curve; as a rule, active = well fitted cell-killing curve with a large enough effect; inconclusive = small, poorly fitted or top-dose-only effect, or effect the other way; inactive = no such curve, though single readings can be large or run the other way.
Potency is the fitted concentration of half-maximal effect.

Assay: Quantitative High-Throughput drug screen in 47 multiple myeloma cell lines against the NCATS MIPE library collection: Karpas25_ECACC cell viability assay (AID 1918968; note: nearly all actives have a fitted effect of over 35% in size)
Conditions: Karpas25 myeloma viability, CellTiter-Glo ATP, 48 h; series mostly up to 45.8 µM; viability (% of control): at the top concentration
Text: PI: Beverly A. Mock Ph.D.
Laboratory of Cancer Biology and Genetics,
Center for Cancer Research, National Cancer Institute,
National Institute of Health, Bethesda, Maryland
Drug resistance and disease progression are common in multiple myeloma (MM) patients, underscoring the need for new therapeutic combinations. […] We hypothesized that effective combinations would reduce MYC expression and enhance p16 activity. […] These preclinical data identify potentially useful drug combinations for evaluation in drug-resistant MM and reveal potential mechanisms of combined drug sensitivity.
Described herein is the primary MIPE qHTS used to cherrypick compounds. Validated compounds were then further tested for potential synergistic activiy.
[1] Peat TJ, Gaikwad SM, Dubois W, Gyabaah-Kessie N, Zhang S, Gorjifard S, Phyo Z, Andres M, Hughitt VK, Simpson RM, Miller MA, Girvin AT, Taylor A, Williams D, D'Antonio N, Zhang Y, Rajagopalan A, Flietner E, Wilson K, Zhang X, Shinn P, Klumpp-Thomas C, McKnight C, Itkin Z, Chen L, Kazandijian D, Zhang J, Michalowski AM, Simmons JK, Keats J, Thomas CJ, Mock BA. Drug combinations identified by high-throughput screening promote cell cycle transition and upregulate Smad pathways in myeloma. Cancer Lett. 2023 Aug 1;568:216284. doi: 10.1016/j.canlet.2023.216284. Epub 2023 Jun 24. PMID: 37356470; PMCID: PMC10408729.
SEQUENCE No. (e.g., 1, 2, 3, etc.); […] (e.g., Cells, Incubation, Reagent, etc.); VALUE and DESCRIPTION.
1; Cells; 5 uL; white, solid bottom 1536-well Greiner assay plate.
2; Compounds; 23 nL; Kalypsis pin tool (Wako USA) equipped with a 1536-well pin head to transfer to the assay plates.
3; Incubation; 48 hours; 37C incubation.
4; Reagent;5uL; CellTiter Glo (Promega).
5; Detector; 425V; Luminescence; Viewlux PerkinElmer.
NOTES (numbers refer to Sequence numbers above)
1. The cell-based screening methods employed in this study were like those previously published. Briefly, the corresponding myeloma cell lines were screened in 1,536-well plates with 500 cells, 5-uL per well for inhibition of cell viability (assessed by measuring ATP levels with CellTiterGlo).
2. NCATS MIPE 4.0 library of approved and investigational drugs were added using the Kalypsis pin tool. Wells treated with DMSO only for 100% viability and media only wells for 0% viability were used as controls.
3. The assay plates were covered and incubated for 48 hours in a 37C, 5% CO2 incubator with controlled humidity.
4. After 48 hours, CellTilter-GloTM luminescent substrate mix (Promega) reagent was added to the assay plate and plates we incubated for 5 min at room temperature.
5. Signal was measured as median relative luminescence units on a ViewLux (PerkinElmer) multiplate reader.
[1] Heske CM, Davis MI, Baumgart JT, Wilson K, Gormally MV, Chen L, Zhang X, Ceribelli M, Duveau DY, Guha R, Ferrer M, Arnaldez FI, Ji J, Tran HL, Zhang Y, Mendoza A, Helman LJ, Thomas CJ. Matrix Screen Identifies Synergistic Combination of PARP Inhibitors and Nicotinamide Phosphoribosyltransferase (NAMPT) Inhibitors in Ewing Sarcoma. Clin Cancer Res. 2017 Dec 1;23(23):7301-7311. doi: 10.1158/1078-0432.CCR-17-1121. Epub 2017 Sep 12. PMID: 28899971; PMCID: PMC6636827.
In the case of `c1ccc(CNc2nc(NCc3ccccc3)c3ccccc3n2)cc1`, the Potency is reported as 5.9 µM (active). For `O=C(O)C=Cc1ccc(Cn2ccnc2)cc1`, the “viability (% of control)” value was 140%. In the case of `Cc1ccccc1C(=O)Nc1ccc(C(=O)N2CCCC(O)c3cc(Cl)ccc32)c(C)c1` (stereo not given), the Potency is reported as 14.8 µM (active). In the case of `CCc1cnn2c(NCc3ccc[n+]([O-])c3)cc(N3CCCC[C@@H]3CCO)nc12`, the Potency is reported as 0.0332 µM (active). With `CCN(CC)CCNC(=O)c1c(C)[nH]c(C=C2C(=O)Nc3ccc(F)cc32)c1C` the Potency was 1.36 µM (active). For `COc1cccc2c1C(=O)c1c(O)c3c(c(O)c1C2=O)C[C@@](O)(C(=O)CO)C[C@H]3O[C@H]1C[C@H](N)[C@H](O)[C@H](C)O1`, the Potency was 0.118 µM (active). With `O=C1NCCc2[nH]c(-c3ccncc3)cc21` the Potency was 2.96 µM (active). For `C[C@H](O)[C@@H]1C(=O)N2C(C(=O)O)=C(S[C@@H]3CN[C@H](CNS(N)(=O)=O)C3)[C@@H](C)[C@@H]12`, the “viability (% of control)” value was 127%. With `O=C(c1ccc(F)cc1)N1CCC[C@H](c2nc(-c3ccc(F)cc3)no2)C1` the “viability (% of control)” value was 125%. For `CC(C)n1cnc2c(NCCc3ccc(O)cc3)nc(-c3csc4ccccc34)nc21`, the Potency was 4.18 µM (active). For `C=CCNc1c(O)cc2c(O)c1C[C@@H](C)C[C@H](OC)[C@@H](O)[C@@H](C)C=C(C)[C@H](OC(N)=O)[C@@H](OC)C=CC=C(C)C(=O)N2`, the Potency was 0.469 µM (active). For `Cn1cc(C[C@@H](N)C(=O)O)c2ccccc21`, the “viability (% of control)” value was 125% [at 23.2 µM]. With `CCOC(=O)N1CCN([N+]([O-])=NOc2ccc([N+](=O)[O-])cc2C#N)CC1` the Potency was 0.743 µM (active). In the case of `Cc1cc(Nc2ncc3c(n2)N(C)C(=O)N(c2cc(NC(=O)c4cccc(C(F)(F)F)c4)ccc2C)C3)n(C)n1`, the Potency is reported as 0.372 µM (active). With `CC(C)C[C@H](NC(=O)[C@@H](NC(=O)c1cccc(-c2ccccc2)n1)[C@@H](C)O)B(O)O` the Potency was 0.0132 µM (active). With `CCOc1cc2ncc(C#N)c(Nc3ccc(OCc4ccccn4)c(Cl)c3)c2cc1NC(=O)C=CCN(C)C` the Potency was 0.662 µM (active). For `COc1ccnc2[nH]cc(C(=O)C(=O)N3CCN(C(=O)c4ccccc4)C[C@@H]3C)c12`, the “viability (% of control)” value was 107%. With `COc1ccc(S(=O)(=O)Nc2cccnc2Nc2ccc(O)cc2)cc1` the Potency was 0.235 µM (active). In the case of `COc1cc(C(C)C)c(Oc2cnc(NC(CO)CO)nc2N)cc1I`, the Potency is reported as 18.7 µM (active). For `COc1cc(C)c(Sc2cnc(NC(=O)c3ccc(CNC(C)C(C)(C)C)cc3)s2)cc1C(=O)N1CCN(C(C)=O)CC1` (stereo not given), the Potency was 4.69 µM (active). In the case of `CC(C)N(CC[C@H](c1ccccc1)c1cc(CO)ccc1O)C(C)C`, the “viability (% of control)” value is reported as 155%. For `COc1cccc2c1C(=O)c1c(O)c3c(c(O)c1C2=O)C[C@@](O)(C(C)=O)C[C@H]3O[C@H]1C[C@H](N)[C@H](O)[C@H](C)O1`, the Potency was 0.0372 µM (active). With `CNC(=O)c1cccc(-c2ccc3c(N4CCOC[C@H]4C)nc(N4CCOC[C@H]4C)nc3n2)c1` the Potency was 0.0743 µM (active). In the case of `C[C@@H]1CC[C@@]2(OC1)OC1CC3C4CC=C5CC(O)CCC5(C)C4CCC3(C)C1[C@@H]2C` (stereo not given in full), the “viability (% of control)” value is reported as 112%. In the case of `COc1ccc2c(c1OC)C(=O)OC2[C@H]1c2c(cc3c(c2OC)OCO3)CCN1C` (stereo not given in full), the Potency is reported as 0.235 µM (active). In the case of `FC(F)c1nc2ccccc2n1-c1nc(N2CCOCC2)nc(N2CCOCC2)n1`, the Potency is reported as 0.0935 µM (active). With `CC(C)(O)CC[C@@H](O)[C@](C)(O)[C@H]1CC[C@@]2(O)C3=CC(=O)[C@@H]4C[C@@H](O)[C@@H](O)C[C@]4(C)[C@@H]3CC[C@]12C` the “viability (% of control)” value was 98.5%. For `CCCCCCCCc1ccc(CCC(N)(CO)CO)cc1`, the Potency was 5.9 µM (active). For `Cn1cc(C2=C(c3c4n(c5ccccc35)CCC(CN)C4)C(=O)NC2=O)c2ccccc21` (stereo not given), the Potency was 7.43 µM (active). In the case of `Cc1cnc(Nc2ccc(CN3CCOCC3)cc2)nc1Nc1cccc(S(=O)(=O)NC(C)(C)C)c1`, the Potency is reported as 1.32 µM (active). In the case of `Oc1ccc([C@@H]2Oc3ccc(O)cc3[C@@H]3CCC[C@@H]32)cc1`, the Potency is reported as 14.8 µM (active). With `Cc1cc(O)c2c(c1)C(=O)c1cccc(O)c1C2=O` the “viability (% of control)” value was 111%. With `NC[C@H]1O[C@H](O[C@H]2[C@@H](O)[C@@H](O[C@H]3O[C@H](CO)[C@@H](O)[C@H](N)[C@@H]3O)[C@H](N)C[C@@H]2N)[C@H](N)C[C@H]1O` the “viability (% of control)” value was 117%. In the case of `CCCNC(=O)[C@H]1O[C@H]1C(=O)N[C@H](C(=O)N1CCC[C@@H]1C(=O)OC)C(C)CC` (stereo not given in full), the Potency is reported as 14.8 µM (active). For `CCCc1nc(C(C)(C)O)c(C(=O)O)n1Cc1ccc(-c2ccccc2-c2nn[nH]n2)cc1`, the “viability (% of control)” value was 102%. For `CN[C@@H]1C[C@H]2O[C@@](C)([C@H]1OC)n1c3ccccc3c3c4c(c5c6ccccc6n2c5c31)C(=O)N[C@H]4O`, the Potency was 0.132 µM (active). For `O=C1CSC(=O)N1C(CCc1ccncc1)COc1ccc(-c2cccc([N+](=O)[O-])c2)cc1` (stereo not given), the Potency was 2.64 µM (active). For `C[C@H](NC(=O)C(C#N)=Cc1cccc(Br)n1)c1ccccc1`, the Potency was 2.09 µM (active). With `CCOC(=O)[C@H](CCc1ccccc1)N[C@@H](C)C(=O)N1[C@@H](C(=O)O)C[C@H]2CCC[C@@H]21` the Potency was 7.43 µM (active). With `O=C(NCc1ccccc1)[C@H](Cc1ccccc1)NC(=O)[C@@H]1O[C@@H]1C(=O)NCCc1ccc(O)cc1` the Potency was 23.5 µM (active).
